This is a sample that favours compounds with a hit; in the whole collection about 3.7% have one here.
B2AR arrestin – recruits beta-arrestin to the human beta2-adrenergic receptor | P07550 | beta-arrestin recruitment to beta2AR, cell-based reporter | Potency, µM (doses to about 46.1 µM), actives largely listed as activators | 330,000 tested, 0.02% active; also: nearly all actives have a fitted effect of over 65% in size
Target sequence (P07550 whole entry, looked up): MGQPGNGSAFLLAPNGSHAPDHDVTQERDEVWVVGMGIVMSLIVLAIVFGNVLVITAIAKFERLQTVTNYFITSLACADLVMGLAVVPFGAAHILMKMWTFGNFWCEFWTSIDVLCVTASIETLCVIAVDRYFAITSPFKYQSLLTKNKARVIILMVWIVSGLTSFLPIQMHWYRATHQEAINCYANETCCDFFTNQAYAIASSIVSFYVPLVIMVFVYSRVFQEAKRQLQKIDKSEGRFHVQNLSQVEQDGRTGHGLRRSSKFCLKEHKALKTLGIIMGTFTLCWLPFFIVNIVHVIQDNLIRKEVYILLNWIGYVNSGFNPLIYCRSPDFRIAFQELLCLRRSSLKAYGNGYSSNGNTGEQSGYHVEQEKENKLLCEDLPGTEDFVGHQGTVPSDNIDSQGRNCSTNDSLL
DRD3 antagonist – antagonists of human D3 dopamine receptor | D3R cells, DiscoveRx beta-arrestin luminescence, antagonist mode; stronger effect = lower value | max response, negative = inhibition, % | 360,000 tested, 2.5% active; in the data active = max response below about -50%; inconclusive = no clear call, values can overlap the other calls
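Cells expressing the human receptor were seeded at 1500 cells/well, incubated overnight at 37 degrees C in 5% CO2, then exposed to library compounds with dopamine controls for 90 minutes at 37 degrees C before luminescent detection.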
PTHR1 agonist – PTHR1 (human) receptor agonism. Q03431. HEK293 GP2 PTHR1 cells, GloSensor cAMP luminescence, 1 h. Potency, µM (top dose mostly 115 µM), most hits filed as activators. 410,000 tested, 0.075% active. AID 743266; also: nearly all actives have a fitted effect of over 55% in size
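HEK-293-derived GP2 cells expressing PTHR1 and a GloSensor cAMP reporter, 3,000/well, plated overnight, given luciferin plus IBMX (each 0.5 mM as added) for 1 h at 37 °C, then compound for 1 h at 37 °C. Luminescence was read after 15 min at room temperature.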
BRCA1 expr act – BRCA1 expression activation; MCF7-BRCA1-FFLuc reporter, luminescence, 48 h; response scale: scaled: vehicle 0%, 10 µM genistein 100%; Potency, µM (doses to about 46.1 µM), hits mostly activators; 380,000 tested, 1.1% active; also: nearly all actives have a fitted effect of over 80% in size
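Cells: MCF7-BRCA1-FFLuc, 2000/well. Exposure: 48 h, 37 °C, 5% CO2. Read: luminescence, 15 min post-substrate. Controls: genistein 10 microM (maximal activation), DMSO (neutral).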
DRD3 agonist – D3 dopamine receptor (human) agonism. max activation, %. D3R DiscoveRx beta-arrestin cells, luminescence, 90 min. 410,000 tested, 0.58% active. P35462. AID 652048; in the data active = max activation above about 30%
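Agonist-mode cell screen: cells plated at 1500/well and incubated overnight at 37 °C, then exposed to library compounds for 90 min at 37 °C. Detection reagent was added for 30–60 min at room temperature, and luminescence was read.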
RGS4 inhibitor – blocks human RGS4-accelerated GTP hydrolysis | P49798 | Transcreener GDP fluorescence polarization, RGS4-accelerated GTP hydrolysis | Potency, µM (highest dose often 114 µM), hits mostly inhibitors | 390,000 tested, 0.039% active; also: nearly all actives have a fitted effect of over 75% in size
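MLSMR compounds (23 nl, pin-transferred) preincubated 10 min at room temperature with a 500nM (2x) first reagent, then RGS4 at 900nM (2x) plus Transcreener GDP mix added; fluorescence polarization (620/688 nm) read before and after 90 min at 30 °C.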
Hits are given with their value. Unless noted, calls follow the shape of the dose curve; as a rule, active = well fitted curve in the direction sought with a large enough effect; inconclusive = small, poorly fitted or top-dose-only effect, or another doubt; inactive = no such curve, though single readings can be large; an effect the other way counts as inactive or inconclusive.

`O=C(NCc1ccc(F)cc1)c1cnc(N2CCCCC2)c2ccccc12` gave PTHR1 agonist inactive, DRD3 agonist inactive and RGS4 inhibitor inactive.
For Cc1ccc(-c2n[nH]c(=S)n2/N=C\c2ccco2)cc1 the results were B2AR arrestin inactive, DRD3 antagonist inactive, PTHR1 agonist inactive, BRCA1 expr act inactive, DRD3 agonist inactive and RGS4 inhibitor inactive.
O=C(O)c1ccccc1C1c2ccccc2Oc2ccccc21 was read as DRD3 antagonist -72, PTHR1 agonist inactive, BRCA1 expr act inactive, DRD3 agonist inactive and RGS4 inhibitor inactive.
`Cc1ccc(OCC(=O)Nc2ccccc2C(=O)OCc2cc(=O)n3nc(C4CC4)sc3n2)cc1` gave PTHR1 agonist inactive, DRD3 agonist 37 and RGS4 inhibitor inactive.
Cc1ccccc1CS(=O)(=O)CCC(=O)NCCN1CCN(c2cccc(Cl)c2)CC1 was read as B2AR arrestin inactive, DRD3 antagonist -54, PTHR1 agonist inactive, BRCA1 expr act inactive, DRD3 agonist inactive and RGS4 inhibitor inactive.
Screening CCOc1cc(/C=N/O)ccc1OCc1ccc([N+](=O)[O-])cc1 returned B2AR arrestin inactive, DRD3 antagonist inactive, PTHR1 agonist inactive, BRCA1 expr act inactive, DRD3 agonist inactive and RGS4 inhibitor inconclusive.
For COc1cc(NC(=O)c2ccco2)c(OC)cc1NC(=O)CSc1ncc(-c2ccc(F)cc2)[nH]1 the results were B2AR arrestin inactive, DRD3 antagonist inactive, PTHR1 agonist inactive, BRCA1 expr act inactive, DRD3 agonist 31 and RGS4 inhibitor inactive.
For CCN(CC)CCCNC(=O)CSc1nc2nc(C)c(Cc3ccccc3C)c(C)n2n1 the results were PTHR1 agonist inactive, DRD3 agonist inactive and RGS4 inhibitor inactive.
For COP(=O)(OC)OC(c1ccc(Cl)cc1)P(=O)(OC)OC (stereo not given) the results were DRD3 agonist 83.7.
Screening C[C@H](NCCc1ccc(O)cc1)[C@H](O)c1ccc(O)cc1 returned B2AR arrestin inactive, DRD3 antagonist inactive, PTHR1 agonist inactive, BRCA1 expr act inactive, DRD3 agonist inactive and RGS4 inhibitor inactive.
For COc1cc(CNC(=O)c2ccc(NC(=O)N3CCCCc4ccccc43)cc2)cc(OC)c1OC the results were PTHR1 agonist inactive, BRCA1 expr act inactive, DRD3 agonist inactive and RGS4 inhibitor inactive.
Screening CC1CCN(c2ccc3c(c2)S(=O)(=O)c2cccc(C(=O)NCc4cccc(F)c4)c2C3=O)CC1 returned B2AR arrestin inactive, DRD3 antagonist inactive, PTHR1 agonist inactive, BRCA1 expr act inactive, DRD3 agonist 106 and RGS4 inhibitor inactive.
For N#CCCN(Cc1cccs1)C(=O)Nc1ccc(F)cc1 the results were B2AR arrestin inactive, DRD3 antagonist inactive, PTHR1 agonist inactive, BRCA1 expr act inactive, DRD3 agonist inactive and RGS4 inhibitor inactive.
Screening NC(=O)C1CC12c1ccccc1-c1ccccc12 (stereo not given) returned B2AR arrestin inactive, DRD3 antagonist inactive, PTHR1 agonist inactive, BRCA1 expr act inactive, DRD3 agonist inactive and RGS4 inhibitor inactive.
`O=c1c(N2CCCCC2)coc2ccccc12` gave B2AR arrestin inactive, DRD3 antagonist inactive, PTHR1 agonist inactive, BRCA1 expr act 8.9µM, DRD3 agonist inactive and RGS4 inhibitor inactive.
Screening COC(=O)CCCNC(=O)c1ccc(OC2CCN(CCc3ccccc3)CC2)cc1 returned B2AR arrestin inactive, DRD3 antagonist inactive, PTHR1 agonist inactive, BRCA1 expr act inactive, DRD3 agonist inactive and RGS4 inhibitor inactive.
CC1(C)S[C@@H]2[C@H](NC(=O)C(C(=O)O)c3ccsc3)C(=O)N2[C@H]1C(=O)O (stereo not given in full) was read as DRD3 agonist inactive.

Screening results from PubChem BioAssay.
